Data: PubChem BioAssay (NCI)
About 83,000 compounds went through this panel and 20% of them were active in at least one assay; those are over-represented in the sample as a whole.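 Note: values are percent growth. 100 is the growth of untreated cells, values between 100 and 0 indicate rising inhibition; between -100 and 0 indicates cell death.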 A number with no mark means an inactive call. Activity calls are given as the source filed them. How the source made its calls: active means growth percent below 10; inactive means the rest.

System: MDA-MB-468 breast
Assay: NCI-60 one-dose screen, 48 h (100 = growth as untreated, 0 = no growth, -100 = all killed)
Details: 10 µM unless noted

Row | Compound | growth
1 | CCOC(=O)C1=C(C)c2ccc(OC)c(OC)c2C1 | 99.4%
2 | CCNCCNc1cc(-c2ccc(C(=O)OC)cc2)c(C#N)c2nc3ccccc3n12 | 31.4%
3 | O=C1C(=O)/C(=C/c2ccccc2)CCCCCC/C1=C/c1ccccc1 | 65.7%
4 | CCOc1ccc2[nH]c(=S)sc2c1 | 107%
5 | COc1ccc(/C=C2\SC(=S)N(CCCN3CCOCC3)C2=O)c(OC)c1 | 87.4%
6 | CCOC(=O)c1ccc2c(c1)nc(-c1ccc(Cl)cc1)n2-c1cc(C(C)(C)C)[nH]n1 | 18.7%
7 | COc1ccc(CC2c3cc(OC)c(OC)cc3CC[N+]2(C)CCC(=O)OCCCCCOC(=O)CC[N+]2(C)CCc3cc(OC)c(OC)cc3C2Cc2ccc(OC)c(OC)c2)cc1OC (stereo not given) | 88.3%
8 | C[n+]1c(-c2ccccc2)c2cc(N)ccc2c2ccccc21 | -15.4% (active)
9 | CCN(Cc1ccc(CN(CC)C(=O)C(Cl)(Cl)Cl)cc1)C(=O)C(Cl)(Cl)Cl | 62.5%
10 | C/C(=C(/c1ccc(Cl)cc1)c1ccc(OCCN2CCCCC2)cc1)c1ccccc1 | 90.6%
11 | COc1ccc2[nH]c(-c3ccccc3)c(C=C(C#N)C#N)c2c1 | -4.84% (active)
12 | C=C(CBr)[C@@H]1CC[C@]2(C(=O)O)CC[C@]3(C)[C@H](CC[C@@H]4[C@@]5(C)CCC(=O)C(C)(C)[C@@H]5CC[C@]43C)[C@@H]12 | 40.3%
13 | COc1ccc2c(c1)sc1nc(-c3ccccc3)c(-c3cccc4ccccc34)n12 | 11.5%
14 | C=CCN=c1sc2c(n1NC(=O)c1cc3ccc1CCc1ccc(cc1)CC3)C(=O)c1ccccc1C2=O | -30.1% (active)
15 | COc1c(N2CC3CCCNC3C2)c(F)cc2c(=O)c(C(=O)N/N=C/c3ccc(N(C)C)cc3)cn(C3CC3)c12 (stereo not given) | 79%
16 | O=C(CSc1nc2sc3c(c2c(=O)n1-c1ccc(Cl)cc1)CCCC3)N/N=C/c1ccc(F)cc1 | 129%
17 | Cc1nn(-c2ccc(-c3ccc(OC(F)(F)F)cc3)cc2)c2nc(Cc3ccccc3)nc(N)c12 | 46%
18 | O=C(c1ccc(O)cc1)[C@@H]1[C@@H]2CCCN2[C@@]2(C(=O)N(C(=O)c3ccc(F)cc3)c3ccccc32)[C@H]1c1ccc(F)cc1 | 92.4%
19 | COc1cc(C(=O)Oc2ccccc2OC(=O)c2cc(OC)c(OC)c(OC)c2)cc(OC)c1OC | 105%
20 | CC(=O)OCC(=O)[C@@]1(O)CC[C@H]2[C@@H]3CC[C@@H]4C[C@H](O)CC[C@]4(C)[C@H]3C(=O)C[C@@]21C | 98.1%

Row | Compound | growth
21 | Cc1nc2c(ccc3ccccc32)s1 | 109%
22 | CN(C)c1ccc(/C=N/N=C(N)N)cc1 | 33%
23 | C#CCCCCCCC[C@@H]1OC(=O)[C@H]([C@@H](C)CC)NC(=O)[C@H]([C@@H](C)CC)NC(=O)CC(=O)[C@@H]1C | 95.3%
24 | Cc1ccc(-c2c(Br)c(OC(=O)CO[C@@H]3C[C@H](C)CC[C@H]3C(C)C)c(-c3ccc(C)cc3C)c(Br)c2OC(=O)CO[C@H]2C[C@@H](C)CC[C@@H]2C(C)C)c(C)c1 | 34.5%
25 | CCOC(=O)C1=NNC(c2ccc(Cl)cc2)C1C(=O)N1C(=S)NC(=O)C1CC(C)C (stereo not given) | 102%
26 | C=CCN=C(N)SCCCCCCSC(N)=NCC=C | 84.7%
27 | COc1ccc(C2N(c3cc(OC)c(OC)c(OC)c3)C(=O)C2(F)F)cc1F (stereo not given) | 44.5%
28 | Nc1c(C(=O)Nc2cccc(Cl)c2)sc2nc3c(cc12)C(=O)CCC3 | -10.6% (active)
29 | CCc1ccc(C(c2ccc(CC)cc2)C(Cl)(Cl)CCl)cc1 | 95.8%
30 | O=c1oc2ccc(Br)cc2c(=O)n1-c1ccc(F)cc1F | -2.96% (active)
31 | CC(C)(C)CC(C)(C)Nc1c(-c2ccc3c(c2)OCO3)nc2cnccn12 | 95.2%
32 | NCCCn1c2c(c3cc(-c4ccn[nH]4)ccc3c1=O)C(=O)c1ccccc1-2 | 62.6%
33 | COc1ccc(-c2cc(-c3ccc(Cl)cc3)c(C#N)c(=O)n2CCCCC(=O)NO)cc1 | 72.6%
34 | Cc1csc(NC(c2ccc(Br)cc2)c2c(C)nc3ccccn23)n1 (stereo not given) | 93.5%
35 | CCOc1cc(C2C(Cl)C(=O)N2n2cnnc2)ccc1O (stereo not given) | 111%
36 | COc1ccc(N=c2nc3sc4cc(Cl)ccc4n3c(N)c2C#N)cc1 | -7.79% (active)
37 | CCOC(=O)C1C(=O)C=C(c2cc(OC)c(OC)c(OC)c2)CC1c1sc(N(C)Cc2ccccc2)nc1Cl (stereo not given) | 71.2%
38 | COc1cc2nc3cc([N+](=O)[O-])ccc3c(NCCNCC(C)(C)O)c2cc1OC | -37.5% (active)
39 | CSc1nc2ncnc(SC)c2[nH]1 | 106%
40 | COc1cc2c(cc1OC)-c1ccc3cc4c(cc3c1N(CCCN1CCCCC1)C2)OCO4 | 56.5%
